# Experimental data as given in PubChem BioAssay AID435006 (Sanford-Burnham Center for Chemical Genomics, 2010).
# In all, about 1,300 compounds went through this assay and about 1,100 (85%) were called active. Rule as the data show it: active = inhibition above about 48%; inactive = the rest. So high a share suggests a set chosen from earlier hits. Only a sample is shown.
# Experiment: NALP3 inhibitors retested in yeast, confirmation, luminescence, single concentration (AID 435006)
# Settings: yeast expressing human NALP3, luminescence; at 10 µM; stronger effect = higher value
row,Structure (SMILES),inhibition
1,C[C@]12CCC3C(CC[C@H]4C[C@@H](O)CC[C@]34C)C1C[C@@H](O)[C@H]2O (stereo partly specified),53% (active)
2,Cc1cc2ccccn2c1C(C[N+](=O)[O-])c1c(F)cccc1Cl (stereo unspecified),72.8% (active)
3,O=C1/C(=C\c2ccc3c(c2)OCO3)N2CCC1CC2,59.5% (active)
4,Cc1ccc(-c2nc3ccccc3c(=O)n2-c2ccc(Br)cn2)cc1,73.3% (active)
5,C[C@]12CCC3C(CC[C@H]4C[C@@H](O)CC[C@]34C)C1CC[C@@H]2O (stereo partly specified),57.9% (active)
6,CCCCCCCCCCCCn1ccc(=N)cc1,82.9% (active)
